# Test results taken from PubChem BioAssay AID1851 (National Center for Advancing Translational Sciences (NCATS), 2009).
# In all, about 16,000 compounds went through this assay and about 4,000 (25%) were called active. About 26% were inconclusive and are not listed. Calls follow the shape of the dose curve; as a rule, active = well fitted curve in the direction sought with a large enough effect; inconclusive = small, poorly fitted or top-dose-only effect, or effect the other way; inactive = no such curve, though single readings can be large or run the other way. Only a sample is shown.
# Target: Cytochrome P450 2C9 (Homo sapiens) (UniProt P11712)
# Experiment: Cytochrome panel assay with activity outcomes
# Conditions: recombinant CYP, pro-luciferin dealkylation, luminescence, p450-cyp2c9; series mostly up to 57.1 µM
# % is scaled to controls: 0 for no effect and ±100 for the full control effect.
# Chain of Cytochrome P450 2C9 (Homo sapiens) (P11712 whole entry, looked up): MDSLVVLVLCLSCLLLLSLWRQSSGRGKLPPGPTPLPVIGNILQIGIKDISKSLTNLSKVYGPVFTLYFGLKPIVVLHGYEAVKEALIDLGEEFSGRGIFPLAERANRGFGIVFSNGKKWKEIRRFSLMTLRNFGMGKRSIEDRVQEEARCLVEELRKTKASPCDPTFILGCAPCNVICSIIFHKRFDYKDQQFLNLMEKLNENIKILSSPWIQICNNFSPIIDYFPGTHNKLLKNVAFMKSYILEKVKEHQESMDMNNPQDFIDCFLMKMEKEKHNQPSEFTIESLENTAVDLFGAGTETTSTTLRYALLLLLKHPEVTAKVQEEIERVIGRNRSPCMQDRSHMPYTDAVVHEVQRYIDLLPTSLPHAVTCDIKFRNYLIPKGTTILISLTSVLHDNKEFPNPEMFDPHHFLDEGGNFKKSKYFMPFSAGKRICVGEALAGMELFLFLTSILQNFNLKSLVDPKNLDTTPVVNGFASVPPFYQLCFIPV
Compound,AC50,"activity, negative = inhibition"
COc1cc(CN2CCCCC2)cc2cc(C(=O)O)c(=O)oc12,,15.6% [at 11.4 µM] (inactive)
Cc1ccc(C(=O)/C=C2\NCC(C)NC2=O)cc1 (stereo unspecified),inactive,
COc1cc(N)c(Cl)cc1C(=O)CCC1CCN(CCNS(C)(=O)=O)CC1,0.251 µM (active),
CC1CCN(S(=O)(=O)c2ccc3c(c2)C(=NO)c2cc(S(=O)(=O)N4CCC(C)CC4)ccc2-3)CC1,3.98 µM (active),
O=C(COc1ccc(Cl)cc1Cl)N/N=C/CCc1ccccc1,inactive,
COc1c2c(nc3ccccc13)O[C@H]([C@@](C)(O)CO)C2,,6.33% [at 25.6 µM] (inactive)
CCOc1ccc(N2C(=O)CN=C2Nc2ccccc2Cl)cc1,inactive,
Cc1cccc(-c2nsc(SCC(=O)Nc3nccs3)n2)c1,1.58 µM (active),
Cn1c(=O)c2c(ncn2CN2CCN(Cn3cnc4c3c(=O)n(C)c(=O)n4C)CC2)n(C)c1=O,,5.13% [at 11.4 µM] (inactive)
O=[N+]([O-])c1cccc(-c2nc(-c3cccs3)c(-c3cccs3)[nH]2)c1,1.58 µM (active),
Cc1ccc(Oc2nc(-c3ccccc3)ncc2S(C)(=O)=O)cc1,2.51 µM (active),
CCC(=O)Nc1nnc(C(C)(C)C)s1,inactive,
Cc1ccc(CCN2CC(C(=O)NCCCN(C)Cc3ccccc3)CC2=O)cc1 (stereo unspecified),inactive,
Fc1ccc(COc2ccc(Br)cc2CNCc2ccncc2)cc1,3.98 µM (active),
Cc1ccccc1OCC(=O)N/N=C1\CCOc2c(C)cccc21,inactive,
Cc1cccnc1NC(=O)C12CCC(C)(C(=O)O1)C2(C)C (stereo unspecified),inactive,
CN(C)c1ccc(NC(=O)CSc2nc(N)c(C(=O)Nc3ccc(N(C)C)cc3)s2)cc1,2.82 µM (active),
COC(=O)c1ccc(N2CCN(c3ccccc3)CC2)c(NC(=O)C2CC2)c1,inactive,
CCOc1c2ccc(C(=O)NCc3ccc(OC(F)(F)F)cc3)cc2nn1C,15.8 µM (active),
Cc1nnsc1SC(C)C(=O)O (stereo unspecified),inactive,
Cc1cc(CNC(=O)[C@@H]2C[C@H]2[C@@H](NP(=O)(c2ccccc2)c2ccccc2)c2ccccc2)nn1C,inactive,
COC(=O)[C@@]1(Cc2ccc(F)cc2)[C@H]2c3cc(C(=O)N(C)C)n(Cc4ccc(Cl)c(C(F)(F)F)c4)c3C[C@H]2CN1C(=O)c1ccccc1,3.98 µM (active),

Compound,AC50,"activity, negative = inhibition"
Cn1c(=O)c2[nH]c(/N=N\N3CCN(CCO)CC3)nc2n(C)c1=O,,4.93% [at 11.4 µM] (inactive)
c1cncc(-c2cncnc2NCc2cccs2)c1,,-1.39% [at 2.29 µM] (inactive)
O=c1c(-c2ccc(O)cc2)coc2cc(O)cc(O)c12,inactive,
O=C(Nc1cccc(Cl)c1)N1CCN2C(=O)c3ccccc3C12c1ccccc1 (stereo unspecified),2.51 µM (active),
CCc1cc2c(nc1CC)CCN(CC/C(C)=N/OCC[C@@H]1C=C[C@H](OC(C)=O)[C@H](COC(C)=O)O1)C2,,-1.15% [at 11.4 µM] (inactive)
O=C(N/N=C1/C[C@@H](O)[C@@H](O)[C@@H]2[C@@H]3C(=O)N(Cc4ccccc4)C(=O)[C@H]3CC[C@@H]12)OCc1ccccc1,,9.14% [at 11.4 µM] (inactive)
COc1ccc(-c2nc3cnc(N4CCNCC4)nc3n(C)c2=O)cc1,inactive,
CCCN[C@@H](C)C(=O)Nc1ccccc1C,inactive,
CCN[C@@H]1C[C@H](C)S(=O)(=O)c2sc(S(N)(=O)=O)cc21,inactive,
CC(=O)OCC1=C(C(=O)O)N2C(=O)[C@@H](NC(=O)Cc3cccs3)[C@@H]2SC1,inactive,
COc1cc(/C=C(/NC(=O)c2ccccc2Cl)C(=O)O)cc(OC)c1OC,inactive,
C(=C\c1nnc(-c2cccs2)o1)/c1ccccc1,14.1 µM (active),
CCOc1ccccc1CNCCN1CCOCC1,inactive,
CCOC(=O)c1c(-c2cccc(C)c2)csc1NC(=O)c1c(-c2ccccc2)noc1C,inactive,
COC(=O)[C@H](N)Cc1ccc(Cl)cc1,inactive,
CC12CCC(C(=O)O)(C/C1=N\O)C2(C)C (stereo unspecified),inactive,
O=S(=O)(c1ccccc1)N1CCN(c2cc(-c3ccccc3)nc3ncnn23)CC1,12.6 µM (active),
Cc1cc(C)n(-c2nc(NCC(C)O)c3c4c(sc3n2)COC(C)(C)C4)n1 (stereo unspecified),15.8 µM (active),
FC(F)(F)c1cnc(N2CCC(=NOCc3ccc(Cl)cc3)CC2)c(Cl)c1,inactive,
Oc1c(Br)cc(Br)cc1CN(Cc1cc(Br)cc(Br)c1O)C1CCCCC1,,-21.2% [at 11.4 µM] (inactive)
c1ccc(-c2nc(CSc3n[nH]c(-c4cccs4)n3)cs2)cc1,20 µM (active),
COC(=O)C1=C(C)NC(C)=C(C(=O)OCCSc2ccccc2)[C@@H]1C,3.16 µM (active),

Compound,AC50,"activity, negative = inhibition"
Cc1noc(C)c1-c1ccc2ncnc(N(C)C)c2c1,,10.9% [at 2.29 µM] (inactive)
COc1cccc2c1[C@@H]1CN(CCCCn3c(=O)[nH]c4c(sc5ncc(-c6ccccc6)nc54)c3=O)C[C@H]1CO2,inactive,
Cc1cccc(NC(=O)CSc2nnc(-c3ccco3)c(-c3ccco3)n2)c1C,1.78 µM (active),
CC(C)(C)N1C(=O)[C@H]2[C@@H]3[C@H](O)C=CC(=O)[C@H]3CC[C@H]2C1=O,,3.18% [at 11.4 µM] (inactive)
N#Cc1cccc(NC(=O)N2CCCC3(CCN(C(=O)c4cc(C(F)(F)F)cc(C(F)(F)F)c4)CC3)C2)c1,inactive,
CC1(C)CC(=O)C(CCC(=O)c2ccccc2)C(C)(C)N1 (stereo unspecified),inactive,
CCOC(=O)c1ccc(NC(=O)Nc2ccc3c4c(cccc24)C(=O)N3CC)cc1,20 µM (active),
CC[C@@H]1OC(=O)[C@H](C)[C@H](O[C@@H]2C[C@](C)(OC)[C@H](O)[C@H](C)O2)[C@H](C)[C@H](O[C@@H]2O[C@@H](C)C[C@@H](N(C)C)[C@@H]2O)[C@](C)(O)C[C@H](C)C(=NOCOCCOC)[C@H](C)[C@H](O)[C@]1(C)O,inactive,
COc1ccc2cc(CCNC(=O)C3CC3)c(=O)[nH]c2c1,inactive,
CCOC(=O)c1c(NC(=S)Nc2ccccc2)sc2c1CCN(CCc1ccccc1)C2,0.282 µM (active),
CCc1ccc(/C=C\C(=O)N2CCc3ccccc3C2)cc1,22.4 µM (active),
C=CCn1c(-c2cccn(Cc3ccccc3)c2=O)n[nH]c1=S,inactive,
COCC(=O)N1CCC2(CCCN(C(=O)Nc3cccc(F)c3)C2)CC1,inactive,
COc1cc(OC)c(NC(=S)Nc2cccc(C(C)=O)c2)cc1Cl,5.01 µM (active),
Cc1ccc(SCN2CCCCC2)cc1 (tested in a mixture with another compound),,-29.3% [at 11.4 µM] (inactive)
O=C1c2ccccc2C(=O)N1CCCCN(C(=O)c1ccc([N+](=O)[O-])cc1)c1ccc(Cl)cc1,1.78 µM (active),
O=C1C2C3C=CC(C3)C2C(=O)N1/N=C/c1cn(Cc2ccccc2)c2ccccc12 (stereo unspecified),inactive,
COc1ccccc1-c1nc(Nc2ccncc2)c2ccccc2n1,,-28.7% [at 2.29 µM] (inactive)
O=C(CCNS(=O)(=O)c1cccs1)N1CCc2ccccc2C1,inactive,
COc1ccc(C2C(=O)N(CCc3ccccc3)CC(=O)N2C2CCCC2)cc1 (stereo unspecified),22.4 µM (active),
Cc1cc(Nc2ccc(Cl)cc2)nc(N)n1,inactive,
O=c1nc(N2CCCCCC2)nc(N2CCCCCC2)[nH]1,inactive,
